Source: PubChem BioAssay (National Center for Advancing Translational Sciences (NCATS))
Only some compounds are listed: those with a hit (about 6.8% of all), similar ones and a draw of the others.
KB-3-1 cytotox – KB-3-1 parental cell cytotoxicity | KB-3-1 viability, CellTiter-Glo ATP luminescence, 72 h | Potency, µM (doses to about 46.1 µM), hits mostly cytotoxic | 400,000 compounds, 1.4% hits | AID 1347075; further: on the % scale 0 is the no-effect control and ±100 the full control effect; nearly all actives have a fitted effect of over 60% in size
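Cytotoxicity in the drug-sensitive parental line KB-3-1 was scored as loss of CellTiter-Glo luminescence following 72 h incubation with compound. Values come from curve fitting of normalized concentration-response data.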
PINK1 modulator – modulators of PINK1 expression | PINK1 immunofluorescence, high-content cytometry, 24 h | 410,000 compounds, 0.2% hits | Potency, µM (series often up to 76.6 µM), for the others: top-dose activation (PINK1 increase), hits mostly activators; active means well fitted activation curve with a large enough effect; inconclusive means small, poorly fitted or top-dose-only effect; cell line not stated here; further: % of control where 0% means no effect; nearly all actives have a fitted effect of over 65% in size
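Readout is PINK1 immunofluorescence, quantified alongside mitochondrial, cell and nuclear markers by laser-scanning microplate cytometry. Cells from a stable line were exposed to compound titrations (5 concentrations) for 24 hours, with CCCP controls.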
TSG101-PTAP inh – blocks PTAP/TSG101 interaction to inhibit HIV-1 budding | Fluorescence polarization, FITC-PTAP peptide / Tsg101 binding | Potency, µM (highest dose often 115 µM), without a hit: top-dose activity change, negative = inhibition, hits mostly inhibitors | 340,000 tested, under 10 active | AID 493005; active means well fitted inhibition curve with a large enough effect in the main read-out, with a control signal flat, not every such curve was filed as active; inconclusive means small, poorly fitted or top-dose-only effect, or effect the other way, or a change in a side signal; inactive means no such curve, though single readings can be large or run the other way; further: % of control where 0% means no effect
Target sequence (Q99816 whole entry, looked up): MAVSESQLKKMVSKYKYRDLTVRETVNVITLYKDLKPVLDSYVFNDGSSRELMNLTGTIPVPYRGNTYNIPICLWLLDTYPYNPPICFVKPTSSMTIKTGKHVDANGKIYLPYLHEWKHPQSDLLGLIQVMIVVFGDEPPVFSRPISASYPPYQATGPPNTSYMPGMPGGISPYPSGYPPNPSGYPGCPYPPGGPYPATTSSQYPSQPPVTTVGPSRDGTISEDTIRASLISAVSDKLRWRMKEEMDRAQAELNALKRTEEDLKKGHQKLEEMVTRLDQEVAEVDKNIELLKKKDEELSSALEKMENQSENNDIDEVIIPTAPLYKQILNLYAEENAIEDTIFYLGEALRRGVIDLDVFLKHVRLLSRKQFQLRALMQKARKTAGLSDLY
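Compounds were pin-transferred onto Tsg101 binding domain (10 uM final) in HEPES pH 7.5 buffer, then FITC-PTAP peptide was added at 50 nM final. After 20 min at RT, polarization reported peptide displacement across a qHTS concentration series.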
MCF10A rereplic – DNA re-replication induction in MCF 10a cells; MCF 10A DNA re-replication, Hoechst nuclear intensity, 48 h; Potency, µM (top dose mostly 46.1 µM), for the others: at the highest dose activity, positive = re-replication, actives largely listed as activators; 350,000 compounds, 2.9% hits; AID 624296; further: % of control where 0% means no effect; nearly all actives have a fitted effect of over 50% in size
KB-V1 cytotox – KB-V1 MDR subline cytotoxicity; KB-V1 MDR cells viability, CellTiter-Glo, 72 h; 400,000 compounds, 3.4% hits; Potency, µM (top dose mostly 46.1 µM), hits mostly cytotoxic; AID 1347076; further: on the % scale 0 is the no-effect control and ±100 the full control effect; nearly all actives have a fitted effect of over 60% in size
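KB-V1 cells (P-gp-expressing MDR subline of KB-3-1) in phenol-red-free DMEM with 10% FBS were exposed to library compounds over a concentration series for 72 h at 37 degrees C. Viability read by CellTiter-Glo luminescence; concentration-effect curves fitted after normalization.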
SW480 rerep – induces DNA re-replication in SW480 colon adenocarcinoma cells; SW480 DNA re-replication, Hoechst DNA content imaging, 48 h; Potency, µM (top dose mostly 46.1 µM), for inactives: at the highest dose re-replication activation, most hits filed as activators; 340,000 compounds, 1.8% hits; further: % of control where 0% means no effect; nearly all actives have a fitted effect of over 55% in size
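Image-based read-out: total Hoechst fluorescence of nuclei (405 nm excitation, 500-530 nm emission), with hits raising the fraction of high-intensity nuclei. SW480 colon cells incubated 48 hr with compounds at 37 C.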
* marks the source's active call; other numbers are inactive results; i = inactive; ? = inconclusive; nt = not tested or not shown; ! = a repeat was not active; [ ] = another dose, or the depositor's remark. Unless noted, the call rests on the fitted dose curve; in most records, active means well fitted curve in the direction sought with a large enough effect; inconclusive means small, poorly fitted or top-dose-only effect, or another doubt; inactive means no such curve, though single readings can be large; an effect the other way counts as inactive or inconclusive. Potency means the concentration at half of the fitted maximal effect.

SMILES	KB-3-1 cytotox	PINK1 modulator	TSG101-PTAP inh	MCF10A rereplic	KB-V1 cytotox	SW480 rerep
CC1CCCCN1CCCNC(=O)Cn1ncc2c3ccccc3n(Cc3ccccc3F)c2c1=O (stereo not given)	i	-1.1%	nt	nt	i	nt
COc1ccc(NC(=O)CNS(=O)(=O)c2ccc(Cl)cc2)cc1OC	i	1.4%	-1.4%	-12.2%	?	18.4µM*
COc1ccc(CCNC(=O)c2cc(-c3ccco3)on2)cc1OC	9.2µM*	15.3%	-1.9%	-3.2%	18.4µM*	5.8µM*
COC(=O)N1CCC[C@@]2(CCN(C(=O)Nc3cccc(F)c3)C2)C1	nt	1.9%	nt	nt	nt	nt
C/C(=N/NC(=O)c1ccc(Br)o1)C(C)C	i	0.4%	-1.3%	0.8%	i	0.517µM*
Cc1ccc(-c2nc3ncccc3o2)cc1NC(=O)c1ccc([N+](=O)[O-])o1	?	-2.2%	-1.7%	2.31µM*	18.4µM*	2.06µM*
O=C(NCc1ccco1)C1CC(c2ccccc2O)=NO1 (stereo not given)	i	4.8%	0.0%	?	i	29.2%
CCC(C)c1ccccc1NC(=O)COC(=O)c1ccc2[nH]c3c(c2c1)CCCC3 (stereo not given)	?	?	-1.3%	8.2µM*	20.6µM*	?
OCC1OC(n2cnc3c(Cl)ncnc32)C(O)C1O (stereo not given)	nt	3.4%	nt	nt	nt	nt
Cc1ccc(NC(=O)CSc2nc3ccc(NC(=O)c4cccc(Cl)c4)cc3s2)c(C)c1	i	9.2%	nt	nt	i	nt
CSc1nnc(CCNC(=O)c2ccc(-c3cccc(F)c3)cc2)n1-c1ccc(F)cc1	nt	-0.4%	nt	nt	nt	nt
Cc1cccc(N2CCN(S(=O)(=O)c3ccc4c(c3)CCC(=O)N4)CC2C)c1 (stereo not given)	i	14.3%[38.3 µM]	1.8%	?	14.6µM*	18.1%
CCOCCCNc1nc2c(S(=O)(=O)c3ccc(CC)cc3)nnn2c2ccc(Cl)cc12	i	-1.2%	nt	nt	i	nt
CCOCCCNC(=O)Cn1cnc2sc(C)c(S(=O)(=O)N3CCN(c4ncccn4)CC3)c2c1=O	i	1.5%	-6.0%	3.1%	i	5.17µM*
COc1ccc(NC(=O)Cn2c(=O)oc3cc(S(=O)(=O)NC(C)C)ccc32)cc1OC	i	1.5%	nt	nt	i	nt
CCN1C(=O)c2cccc3c(S(=O)(=O)NCc4ccco4)ccc1c23	i	?	-15.9%	11.6µM*	i	?
CC1Cc2ccccc2N1C(=O)CSc1nnnn1C (stereo not given)	i	1.2%	-5.9%	0.6%	i	2.8%
O=C(Cn1c(=O)n(-c2ccc(F)cc2)c(=O)c2sc3ccccc3c21)NC1CCCCC1	i	0.7%	nt	nt	?	nt
COC(=O)/C=C1/SC(=Nc2ccc(Cl)c(Cl)c2)NC1=O	i	5.3%	-2.5%	25.9µM*	i	-4.4%
CCn1ccnc1CN1CCc2c([nH]c3ccccc23)C1C1CCCCC1 (stereo not given)	i	1.4%	-2.6%	-4.1%	i	-2.6%
C[C@@]12C(=O)Nc3cc(F)ccc3C(=O)N1[C@H]1c3ccccc3OC[C@@H]1[C@@H]2c1ccccc1	i	-0.4%	-0.9%	28.9%	i	1.6%
CCCNC(=O)c1cc2c3ccccc3n(C)c2s1	i	5.7%	-6.2%	0.2%	i	5.3%
N#Cc1ccc2c(c1)nnn2-c1ccccc1	i	-1.6%	0.0%	-1.9%	9.2µM*	2.9%
O=C(NCCc1ccccc1)c1cc(Sc2cccc(Cl)c2)nc2ccccc12	i	-4.8%	nt	nt	i	nt
COc1ccc(-c2ccc(NC(=O)c3ccco3)cc2)nn1	10.3µM*	0.1%	2.7%	-7.8%	?	?
SMILES	KB-3-1 cytotox	PINK1 modulator	TSG101-PTAP inh	MCF10A rereplic	KB-V1 cytotox	SW480 rerep
O=C(Nc1ncc(Cc2ccccc2Cl)s1)c1ccc(-c2cccc([N+](=O)[O-])c2)o1	i	1.4%	-2.9%	0.4%	i	-14.3%
NC(=O)c1c(NC(=O)c2ccncn2)sc2c1CCCC2	?	nt	nt	nt	i	nt
Cc1cc2nc(-c3ccc(Cl)cc3)cc(C(F)(F)F)n2n1	i	1.4%	nt	nt	i	nt
Clc1ccc(C[n+]2cc(-c3ccccc3)n3c2CCCCC3)c(Cl)c1	2.06µM*	25.4%	-5.1%	5.4%	?	0.4%
Cc1ccc(Cl)cc1NC(=O)c1oc2ccc(S(=O)(=O)N(C)C3CCCCC3)cc2c1C	nt	-0.3%	nt	nt	nt	nt
Cc1ccc(OCC(=O)Nc2ccc3nc(SCC(=O)N(C)c4ccccc4)sc3c2)cc1	i	0.8%	nt	nt	?	nt
COc1ccc(/C=N/OCC(=O)NCC(C)C)c(OC)c1	i	0.8%	-7.0%	4.6%	i	-0.3%
COC(=O)c1sccc1-c1ccc(C(=O)Nc2cccnc2)o1	i	-4.2%[38.3 µM]	-2.6%	?	5.8µM*	-3.2%
Cc1cccc(OC2(c3ccccc3)OC(=O)c3ccccc32)c1C (stereo not given)	i	5.5%[38.3 µM]	nt	3.8%	14.6µM*	?
COc1ccccc1CNC(=O)c1cnc2sc(N3CCCCCC3)nn2c1=O	nt	-0.2%	nt	nt	nt	nt
N#CCSc1nc2ccccc2c2nc3ccccc3n12	i	-0.6%	-2.4%	9.2µM*	?	-1.4%
CSc1ncccc1C(=O)NCCN1Cc2ccccc2OC(c2ccccc2F)C1 (stereo not given)	nt	0.9%	nt	nt	nt	nt
CCOc1cc(CNCc2ccccc2)ccc1OCc1ccc(Cl)cc1	?	-2.1%	-6.0%	?	i	14.6µM*
O=C(Cc1ccc2c(c1)OCCO2)N1CCN(S(=O)(=O)c2cccc(Cl)c2Cl)CC1	i	-0.2%	-1.5%	29.4%	23.1µM*	-108.7%
CCN(CC)S(=O)(=O)c1cc(NC(=O)CNc2cccc(S(=O)(=O)N3CCOCC3)c2)ccc1C	8.2µM*	0.0%	-2.6%	21.2%	i	11.3%
O=C([C@@H]1C[C@@H](Sc2nc3ccccc3[nH]2)CN1Cc1ccc(C(F)(F)F)cc1)N1CCN(c2ccccc2F)CC1	nt	2.0%	nt	nt	nt	nt
Cc1nc2ncnn2c(N2CCCC(C(=O)Nc3ccccc3Br)C2)c1C (stereo not given)	i	-0.3%	4.1%	4.2%	10.3µM*	-7.2%
COc1ccccc1N1CCN(C(=O)Cn2ncc3c(=O)oc4ccc(C)cc4c32)CC1	i	-1.0%	nt	nt	i	nt
C=CCn1nc([N+](=O)[O-])nc1Sc1cccc2cccnc12	?	2.8%	-1.9%	?	8.2µM*	3.26µM*
N#C/C(=C\c1cccc(Br)c1)C(=O)N1CCCCC1	?	-1.7%	-4.3%	23.1µM*	?	?
Cc1ccnc(NC(=O)/C=C/c2cccs2)c1	?	9.3%	-1.1%	?	11.6µM*	?
COC(c1ccc2c(c1)CN(C(=O)Cn1nc(C)c3ccccc3c1=O)CCO2)C1CCCCC1 (stereo not given)	nt	1.3%	nt	nt	nt	nt
Cc1cccc(C(=O)Nc2c(C(=O)N3CCN(c4ccc(F)cc4)CC3)oc3ccccc23)c1	i	-3.6%	nt	nt	?	nt
